These results are taken from PubChem BioAssay (Tox21).

Values without a mark were called inactive. Entries that show only a call come without a potency. Activity calls are given as the source filed them. Calls follow the shape of the full dose curve.

In this test the target is Acetylcholinesterase (Homo sapiens) (UniProt P22303). As to the kind of experiment: Acetylcholinesterase (AChE) small molecule antagonists: enzyme-based qHTS assay with human liver microsomes (AID 1347399). Also: nearly all actives have a fitted effect of over 60% in size. As to conditions: Potency: qHTS inhibition; outcome: qHTS inhibition; series mostly up to 115 µM. A digest of the protocol: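 Recombinant human AChE (50 mU/mL in the enzyme mix) and human liver microsomes (0.25 mg/mL final) were preincubated with compound and NADPH (0.25 mg/mL final) for 30 min at 37 C. Acetylthiocholine/DTNB was then added; thiocholine was read colorimetrically after 10 min at room temperature.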
Acetylcholinesterase (Homo sapiens), sequence (P22303 whole entry, looked up): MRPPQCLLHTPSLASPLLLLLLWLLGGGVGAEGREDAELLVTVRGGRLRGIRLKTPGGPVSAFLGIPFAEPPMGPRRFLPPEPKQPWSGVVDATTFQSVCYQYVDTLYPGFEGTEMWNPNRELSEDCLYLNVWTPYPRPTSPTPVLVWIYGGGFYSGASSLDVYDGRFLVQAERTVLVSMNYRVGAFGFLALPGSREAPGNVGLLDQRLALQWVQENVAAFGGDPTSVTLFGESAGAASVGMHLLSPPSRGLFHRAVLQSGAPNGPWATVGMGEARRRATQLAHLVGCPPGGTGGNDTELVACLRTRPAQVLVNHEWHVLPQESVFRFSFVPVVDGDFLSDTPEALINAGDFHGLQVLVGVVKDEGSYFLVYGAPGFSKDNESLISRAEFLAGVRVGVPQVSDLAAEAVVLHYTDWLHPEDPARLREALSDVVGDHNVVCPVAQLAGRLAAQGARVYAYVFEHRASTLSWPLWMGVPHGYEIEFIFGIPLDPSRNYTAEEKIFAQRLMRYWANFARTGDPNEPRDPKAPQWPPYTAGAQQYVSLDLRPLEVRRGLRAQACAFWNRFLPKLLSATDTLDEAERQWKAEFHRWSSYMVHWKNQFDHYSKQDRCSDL
For orientation: In qHTS, concentration-response curves come from the screen itself.
Take `O=C(Nc1cccc(C2=NCCN2)c1)Nc1cccc(C2=NCCN2)c1`: the activity change, negative = inhibition is -3.93% [at 23.6 µM].

As for `CO[Si](OC)(OC)OC`, the Potency result was “inactive”.

Regarding `CC(C)=NNC(N)=S`, the Potency result was “inactive”.

As for `CC1(C)C2=CCCC(C)(C)[C@]23CC[C@H]1C3`, the Potency entry was “inactive”.

For `Cc1c[nH]c2ccccc12`, the Potency result is “inactive”.

Regarding `CCOc1nc(F)cc2nc(S(=O)(=O)Nc3c(Cl)cccc3C(=O)OC)nn12`, the Potency result was “inactive”.

Regarding `Cc1occc(=O)c1O`, the Potency result was “inactive”.

Regarding `NC(CO)(CO)CO`, the outcome was inactive.

As for `CCNC(=O)/C=C/c1cccc(Br)c1`, the Potency result was “inactive”.

Regarding `Oc1ccc(Cc2ccccc2)cc1`, the Potency entry was “inactive”.

On to `CCCCCCCCCCCCCC(=O)O`, for which the Potency entry was “inactive”.

Turning to `C=CC(=O)OCCCCCCOC(=O)C=C`, the Potency entry is “inactive”.

In the case of `CCCCNS(=O)(=O)c1ccccc1`, the Potency result was “inactive”.

Consider `CSc1ccc(Cl)cc1`, for which the Potency result is “inactive”.

With `CC(=O)[C@@]1(O)CC[C@H]2[C@@H]3C[C@H](C)C4=CC(=O)CC[C@]4(C)[C@H]3CC[C@@]21C`, the Potency result is “inactive”.

For `CCN[C@H]1CN(CCCOC)S(=O)(=O)c2sc(S(N)(=O)=O)cc21`, the Potency entry is “inactive”.

Turning to `O=C(O)CC(C(=O)O)C(CC(=O)O)C(=O)O` (stereo not given), the Potency result is “inactive”.

Take `CCCCCCCCCOC(=O)CCCCC(=O)OCCCCCCC`: the Potency entry was “inactive”.

On to `O=C(O)c1cccc(O)c1`, for which the Potency result is “inactive”.

Take `CC(C)CC(=O)CC(C)CC(C)C` (stereo not given): the Potency result was “inactive”.

On to `NC(Cc1c[nH]c2ccccc12)C(=O)O` (stereo not given), for which the Potency result is “inactive”.

Take `CCCCOCCOCCSC#N`: the Potency result is “inactive”.

Take `ONc1ccccc1`: the Potency entry was “inactive”.

`COc1ccc(CCC(C)=O)cc1`: the Potency result was “inactive”.

As for `CCCCCCOC(=O)C(C)C`, the Potency result is “inactive”.

Take `C=CC(=O)CCCCC`: the Potency entry was “inactive”.

As to `c1ccc2c(c1)-c1cccc3c1c-2cc1ccccc13`, the Potency result was “inactive”.

Regarding `Nc1c[n+](N2CCOCC2)no1`, the Potency result was “inactive”.

Consider `NC(=O)NC(N)=O`, for which the Potency result was “inactive”.

For `CC(=O)Oc1cccc2c1C(=O)c1c(OC(C)=O)cc(C(=O)O)cc1C2=O`, the Potency entry was “inactive”.

On to `Cc1ccc(-c2ccccc2C#N)cc1`, for which the Potency result was “inactive”.

Regarding `O=C(O)Cc1ccccc1Oc1ccc(Cl)cc1Cl`, the Potency result was “inactive”.

As for `CCOCCOCCO`, the Potency entry is “inactive”.

With `Cc1cccc(C(=O)O)c1O`, the Potency result was “inactive”.

As to `CCCSSCCC`, the Potency entry is “inactive”.

In the case of `CN1Cc2cc(C(=O)N3CCC(C4CCNCC4)CC3)ccc2NC(CC(=O)O)C1=O` (stereo not given), the Potency entry is “inactive”.

For the compound `CC(=O)OCc1ccc2c(c1)OCO2`, the Potency entry is “inactive”.

`O=C(Nc1ncc([N+](=O)[O-])s1)c1cccs1`: the Potency result was “inactive”.

In the case of `O=C(O)CN(CCCN(CC(=O)O)CC(=O)O)CC(=O)O`, the activity change, negative = inhibition is 1.21% [at 23.6 µM].

With `CCO[Si](CCCN)(OCC)OCC`, the Potency entry was “inactive”.
